# Shown are actives, neighbours in structure and some others; about 2.4% of the full set was active somewhere.
# CHO-K1 Ca antag: M1 antagonist counterscreen hit in parental CHO-K1 cells | ATP-induced calcium, Fluo-8 fluorescence | inhibition, % at 3 µM | 360,000 compounds, 0.6% hits;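 active = inhibition above a per-plate cutoff, the plate's mean sample inhibition plus 3 SD, cut at about 24% in these data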;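 note: 0% = DMSO plus EC80 ATP and 100% = DMSO alone without ATP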
# CHO-K1 Ca ag: counter-screen for M1 agonists: effect in parental CHO-K1 cells; activation, % at 3 µM; AID 602248; 360,000 compounds, 0.48% hits; Fluo-8 calcium fluorescence; scaled to maximal ATP response, vehicle zero; in the data active = activation above about 15%;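 note: untransfected CHO-K1 host cells lacking M1 receptor as counterscreen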
# M1 PAM: potentiates human M1 receptor response to acetylcholine; activation, % at 3 µM; 360,000 compounds, 0.088% hits; CHO-K1 hM1, Fluo-8 calcium fluorescence, ACh EC20; 0% = ACh EC20, 100% = maximal ACh; P11229; in the data active = activation above about 19%, passing the limit was not always enough
# Target sequence (P11229 whole entry, looked up): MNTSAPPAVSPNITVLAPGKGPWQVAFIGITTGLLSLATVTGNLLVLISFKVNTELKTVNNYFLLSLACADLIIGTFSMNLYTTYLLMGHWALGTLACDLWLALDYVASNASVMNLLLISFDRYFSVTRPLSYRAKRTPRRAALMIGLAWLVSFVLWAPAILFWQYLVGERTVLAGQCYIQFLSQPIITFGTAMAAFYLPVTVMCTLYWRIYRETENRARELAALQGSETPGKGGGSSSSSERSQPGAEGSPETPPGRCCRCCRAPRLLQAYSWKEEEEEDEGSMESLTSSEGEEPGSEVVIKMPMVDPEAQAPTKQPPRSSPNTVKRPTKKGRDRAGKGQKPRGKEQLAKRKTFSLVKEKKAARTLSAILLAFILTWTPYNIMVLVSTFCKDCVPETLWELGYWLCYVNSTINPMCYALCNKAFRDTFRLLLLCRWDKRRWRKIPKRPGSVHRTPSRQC
# M1 PAM parental: counter-screen for M1 PAMs: effect in parental CHO-K1 cells | ATP EC20, Fluo-8 calcium fluorescence; 0% at ATP EC20, 100% at ATP max | activation, % at 3 µM | 360,000 compounds, 0.02% hits;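 active = activation above the run cutoff, the mean activation of all test compounds plus 3 SD, cut at about 40% in these data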;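 note: peak over basal fluorescence ratio in a 140 s read after ATP addition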
# M1 ag: agonists of human M1 muscarinic receptor; CHO-K1 hM1, Fluo-8 calcium fluorescence, agonist mode; 0% DMSO, 100% acetylcholine EC100; activation, % at 3 µM; P11229; 360,000 compounds, 0.33% hits;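 active = activation above the run's mean compound activation plus 3 SD, cut at about 16% in these data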;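 note: peak over basal fluorescence ratio within a 140 s kinetic read after compound addition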
# CHRM1 antagonist: blocks human M1 muscarinic receptor. P11229. inhibition, % at 3 µM. CHO-K1 hM1, Fluo-8 calcium fluorescence, ACh EC80 antagonist. 360,000 compounds, 1.3% hits. AID 588852;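 active = percent inhibition above its own plate's cutoff, namely the mean of that plate's compound wells plus 3 SD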;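 note: peak over basal fluorescence ratio during 140 s after agonist addition; 0% = ACh EC80 plus DMSO and 100% = DMSO alone without agonist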
# * marks the source's active call; other numbers are inactive results; x = no result shown.
SMILES,CHO-K1 Ca antag,CHO-K1 Ca ag,M1 PAM,M1 PAM parental,M1 ag,CHRM1 antagonist
Nc1cc(S(=O)(=O)N2CCOCC2)ccc1Oc1cccc(Br)c1,24*,3,9,-3,1,2
COc1cc2c(cc1OC)C(C)N(CC(=O)Nc1ccc(S(=O)(=O)N3CCCC3)cc1)CC2 (stereo not drawn),-12,4,-25,2,-3,58*
COc1cc(C(=O)NNC(=S)NC(=O)c2ccccc2C)cc(OC)c1OC,6,24*,0,6,14,-2
O=C(CSc1nnc(NC2CCCCC2)s1)Nc1ccc2c(c1)C(=O)c1ccccc1C2=O,-3,0,9,0,3,1
OCCN1CCN(c2ncnc3c2ncn3[C@H]2CN(Cc3cccnc3)C[C@@H](CO)O2)CC1,27*,0,4,-11,-3,-10
O=C1C2C3C=CC(C3)C2S(=O)(=O)C2C3C=CC(C3)C12 (stereo not drawn),-13,0,-1,12,-3,-2
C[C@@H]1CN([C@@H](C)CO)C(=O)CCCn2cc(nn2)CO[C@H]1CN(C)C(=O)Oc1ccccc1,0,0,6,-1,-2,1
CCCCNc1c(-c2ccc(OC)c(SC(C)CC)c2)nc2ccc(C)cn12 (stereo not drawn),-2,3,-22,-17,-6,37*
COc1cc(-c2cc(NC(C)=O)c3ncc(-c4ccc(F)cc4)n3c2)cc(OC)c1OC,3,2,-14,-10,-1,12
Cc1ccc(S(=O)(=O)N2CCOCC2)cc1C(=O)Nc1ccc(S(=O)(=O)Nc2nccs2)cc1,-3,0,7,10,-5,-11
O=C(COC(=O)CNC(=O)c1ccccc1)NCCc1ccccc1,-7,1,11,12,-3,-8
O=c1[nH]c(=O)n(C(c2ccccc2)(c2ccccc2)c2ccccc2)cc1N(CCO)CCO,-6,-1,0,9,-5,1
CC1(C)N=C(N)N=C(N)N1c1ccc(Oc2ccc(Cl)cc2)c(Cl)c1,-12,2,-27,14,-9,55*
Cc1ccc(C#CC[N+](C)(C)CC#Cc2ccccc2)cc1,-9,0,-18,0,-7,30*
CCCCc1cc(O)c(CCCC)c(O)c1,48*,47*,-16,-9,55*,51*
CSc1ccc(CN2CCC(C)(Oc3ccc(CC#N)cc3)C2)cc1 (stereo not drawn),-15,3,-24,14,-8,29*
CC(C)Cn1c2c(c(O)c(C(=O)Nc3ccc(F)cc3)c1=O)CCCC2,25*,0,1,-5,0,8
CCOC(=O)c1[nH]c2ccc(Br)cc2c1NC(=O)CCN1CCCC(C)(C)C1,7,0,-20,-7,-8,90*
CC(Cn1cncn1)C(=O)N1CCN(S(=O)(=O)c2ccc(Cl)cc2)CC1 (stereo not drawn),-11,2,9,9,-2,-18
CCCNC(=O)C1(C)CCN(Cc2cc(-c3ccccc3)on2)C1 (stereo not drawn),-6,1,4,7,-4,-3
CCOC(=O)c1cc(C)n(-c2c(C)n(C)n(-c3ccccc3)c2=O)c1C,-4,1,-14,4,-5,34*
Cc1cc(C)c(NC(=O)C2CCCN2CCO)c(C)c1 (stereo not drawn),-13,1,7,19,-5,-11
NC(=O)c1ccc(N2CCN(S(=O)(=O)c3cccs3)CC2)c([N+](=O)[O-])c1,23,17*,-14,-8,3,35*
Cc1ccccc1OCCCCc1c(C)n[nH]c1C,15,9,-13,-4,-2,29*
O=C(CN1CCN(S(=O)(=O)c2ccc(Br)cc2)CC1)Nc1ccc2c(c1)OCO2,0,22*,3,21,4,-31
SMILES,CHO-K1 Ca antag,CHO-K1 Ca ag,M1 PAM,M1 PAM parental,M1 ag,CHRM1 antagonist
COc1cc2c(cc1OC)CN(CC(=O)Nc1cccc(C(F)(F)F)c1)CC2,-12,1,11,4,-6,-13
O=C(NCCN1C(=O)S/C(=C\c2ccc(OC(F)F)cc2)C1=O)[C@@H]1CCCN1C(=O)c1cccs1,9,21*,-5,1,-11,1
COc1ccccc1CNS(=O)(=O)c1ccc2c(c1)CC(C)N2C(=O)C1CCC1 (stereo not drawn),31*,14,-15,-10,5,32
Nc1ccc(C(=O)OCc2nc3ccccc3s2)cc1,-12,1,6,-3,-5,-5
C(=C\c1ccccc1)/CN1CCN(C(c2ccccc2)c2nnnn2-c2ccc3c(c2)OCCO3)CC1 (stereo not drawn),-22,1,-25,6,-7,95*
COc1ccc(CCNC(=O)CN(C)S(=O)(=O)c2cccs2)cc1,-5,1,4,0,-2,-3
CCN1CCN(c2ncc(C(=O)Nc3cc(Cl)ccc3OC)c3ccccc23)CC1,-6,1,-23,10,-5,58*
CCc1sc(C(=O)NCCc2ccc(S(N)(=O)=O)cc2)cc1Br,29*,0,-9,-12,-7,9
O=C1NC(=O)C2(CCCc3c([N+](=O)[O-])cccc32)N1 (stereo not drawn),-13,1,9,27,-4,-13
Cc1c(Cl)cccc1NC(=S)NCCC(c1ccccc1)c1ccccc1,24*,1,2,-5,-5,-7
CCC[C@@H](CN1CCC[C@H]1CN1C(N)=NC[C@H]1CC(C)C)N1C[C@@H]([C@H](C)CC)N(CCCC2CCCC2)C1=N,6,0,-31,-10,-12,59*
COCCNC(=O)C1CCCN(C(=O)COc2ccc(Cl)cc2Cl)CC1 (stereo not drawn),-6,0,2,17,-3,-12
CCCCn1nc(C(=O)Nc2c(C)n(C)n(-c3ccccc3)c2=O)c2ccccc2c1=O,1,-1,2,-10,-9,9
Cn1c(C(=O)NCCCN2CCc3ccccc3C2)cc2c(=O)n(C)c3ccccc3c21,6,0,-20,2,-14,34*
COc1ccc(OC)c(S(=O)(=O)n2nnc3ccccc32)c1,-3,0,4,10,-3,-5
CCN1C(=O)/C(=C/c2ccc(OCc3ccc(C(=O)O)cc3)c(Cl)c2)NC1=S,29*,16*,-5,6,13,16
COc1ccccc1CCNC(C)CCc1ccc(O)cc1 (stereo not drawn),-8,1,-12,15,-8,11
COc1cccc(-c2nc3ccccc3s2)c1O,1,15*,12,18,-9,2
CCCCCCCCOC(=O)c1cc([N+](=O)[O-])c(Sc2ncnc3nc[nH]c23)c([N+](=O)[O-])c1,-9,0,10,11,0,-33
O=C(CSc1nnc(-c2cccnc2)s1)Nc1ccnc2ccccc12,26*,15,-14,9,-2,34*
CC(Sc1nnc(CN2CCCC2)n1Cc1ccccc1)C(=O)Nc1ccc(F)cc1Cl (stereo not drawn),24*,-1,-2,-19,-5,-3
Cc1ccc(CNC(=O)[C@H](Cc2ccccc2)NC(=O)C2CCNCC2)cc1,31*,1,9,17,-2,-15

# Screening results from PubChem.
